High-throughput results: PubChem, several laboratories
Pyk2 oligo antag: Pyk2 (human) oligomerization antagonism; Q293 cells, Pyk2 FERM NanoBiT luminescence; stronger effect = lower value; Q14289; z-score (the deposit names both 25 µM and 10 µM); 99,000 compounds, 0.83% hits;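 active means Z-score of -3 or lower, scaled per plate to the spread of control and sample wells; inactive means z-score above -3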;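 further: negative z-score means lost luminescence so less FERM oligomerization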
CYP2C9 inh: human CYP2C9 inhibition; CYP2C9 Supersomes, luciferin-H conversion, luminescence; P11712; inhibition, % at 5 µM; 96,000 compounds, 20% hits;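 active means blocking of liver enzyme CYP2C9 beyond about 50% at 5 µM, limit read from the data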
CYP2C19 act: increases human CYP2C19 enzyme activity. 96,000 tested, under 10 active. recombinant CYP2C19, luciferin-H EGE luminescence; stronger effect = higher value; 0 = fully inhibited enzyme, 1 = untreated enzyme. P33261. AID 1025. activation factor at 5 µM;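 active means activation factor of at least 2 at 5 µM in the primary screen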
CYP2C19 inhib: human CYP2C19 inhibition | inhibition, % at 5 µM | CYP2C19 Supersomes, luciferin-H EGE luminescence, 30 min | 96,000 compounds, 21% hits | P33261 | AID 778;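 active means CYP2C19 inhibition above a set limit at 5 µM in the primary screen, cut at about 50% in these data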
Cav3 T inh: blocks human Cav3.2 T-type calcium channel; B-score at 10 µM; O95180; Cav3.2-expressing cells, Fluo-4 calcium fluorescence FDSS; stronger effect = lower value; 100,000 compounds, 4% hits;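 active means single-dose well whose peak fluorescence ratio is a statistical outlier from its plate by either plate-standardised score or position-corrected B-score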
CYP2C9 activ: increases human cytochrome P450 2C9 activity. P11712. recombinant CYP2C9, luciferin-H conversion, luminescence; stronger effect = higher value; factor 1 = untreated enzyme, 0 = blocked. activation factor at 5 µM. 96,000 compounds, 1.4% hits;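 active means activation factor of 2 or more for CYP2C9 at a 5 µM dose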
Large screens that a line does not name were inactive. Hits are enriched below; roughly 27% of the tested compounds scored in any of these assays.

COc1ccc(CCn2c(O)c(C=NCc3ccc4c(c3)OCO4)c(=O)[nH]c2=O)cc1OC	none
CN1C(=O)C(=Cc2ccccc2Oc2ccc(Cl)c(F)c2)C(=O)N(C)C1=O	Pyk2 oligo antag -4.45, CYP2C9 inh 56.6, Cav3 T inh -4.75
Cc1cc(C(=O)N2CCC3(CC2)OCCO3)cs1	CYP2C19 inhib 74.1
CC1=NN(c2ccccc2)C(=O)C1/C=C1/C(=O)NC(=O)N(c2cccc(C)c2)C1=O (stereo not drawn)	none (no result: Pyk2 oligo antag)
CC(=O)c1c(C)[nH]c(C(=O)N2CCC3(CC2)OCCO3)c1C	CYP2C19 inhib 54.2
O=C(O)c1c[nH]c2ccc(S(=O)(=O)N(CCCl)CCCl)cc12	none
O=C(O)[C@@H]1C[C@H]1[C@@H](NP(=O)(c1ccccc1)c1ccccc1)c1ccccc1	none (no result: Pyk2 oligo antag, CYP2C9 inh, CYP2C19 act, CYP2C19 inhib, CYP2C9 activ)
CN1CCN(Cc2nnc3n2-c2ccc(Cl)cc2C(c2ccccc2)=NC3)CC1	none (no result: CYP2C9 inh, CYP2C19 act, CYP2C19 inhib, Cav3 T inh, CYP2C9 activ)
COc1ccc(C(O)CNC(C)C)c(F)c1OC (stereo not drawn)	none (no result: Pyk2 oligo antag, CYP2C9 inh, CYP2C19 act, CYP2C19 inhib, CYP2C9 activ)
CC(=NCCCn1ccnc1)c1c(O)n(C)c(=O)n(C)c1=O	none
O=c1[nH]c(CN2CC=C(c3ccccc3)CC2)nc2cc(C(F)(F)F)ccc12	CYP2C9 inh 79.4
CCCCn1c(O)c(C(CC)=NCCCN(C)C)c(=O)[nH]c1=O	none
COC(=O)C1=C(c2cccc(OC)c2OC)C[C@@H]2CC[C@H]1N2C(=O)NCCCOC(C)C	none (no result: Pyk2 oligo antag, CYP2C9 inh, CYP2C19 act, CYP2C19 inhib, CYP2C9 activ)
COc1ccccc1-n1c(O)c(C=NCCN2CCNCC2)c(=O)[nH]c1=O	CYP2C9 inh 58.5
COC(=O)C1=C(c2cc3ccccc3o2)C[C@@H]2CC[C@H]1N2C(=O)N1CCC(O)CC1	none (no result: Pyk2 oligo antag, CYP2C9 inh, CYP2C19 act, CYP2C19 inhib, CYP2C9 activ)
Clc1ccc2c(c1)C(c1ccccc1Cl)=NCc1nnc(N3CCN(CCSc4ccccc4)CC3)n1-2	CYP2C9 inh 68 (no result: Cav3 T inh)
O=C(c1cc(Br)ccc1Cl)N1CCC2(CC1)OCCO2	CYP2C9 inh 54.0, CYP2C19 inhib 97.5
CCOC(=O)c1c(C)n(COCCO)c2ccc(O)cc12	none
O=C(c1ccc2c(c1)OCO2)N1CCC2(CC1)OCCO2	CYP2C19 inhib 88.1
COc1cc(/C=N/NC(=O)CN2CC(c3ccccc3)CC2=O)ccc1OC(=O)N(C)C (stereo not drawn)	none
CCC1=CCN(CCc2c(C)[nH]c3ccccc23)CC1	none (no result: Pyk2 oligo antag, CYP2C9 inh, CYP2C19 act, CYP2C19 inhib, CYP2C9 activ)
CCOc1cc2[nH]c(=S)n(CCCC(=O)N3CCC4(CC3)OCCO4)c(=O)c2cc1OCC	CYP2C9 inh 55, CYP2C19 inhib 52
Cc1ccccc1C1=NCC(=O)N(CC(=O)N2CCCCC2)c2sc(C)c(C)c21	none (no result: Cav3 T inh)
C[C@]12CCC(=O)C=C1CC[C@@H]1[C@@H]2C(=O)C[C@]2(C)C(=O)CC[C@@H]12	none (no result: Pyk2 oligo antag, CYP2C9 inh, CYP2C19 act, CYP2C19 inhib, CYP2C9 activ)
Cc1oc(-c2ccccc2F)nc1CS(=O)CC(=O)N1CCC2(CC1)OCCO2 (stereo not drawn)	none
O=c1cccc2n1CC1CC2CN(c2ncnc3c2cnn3-c2ccccc2)C1 (stereo not drawn)	none
O=c1cc(C(F)(F)F)c2cc3c4c(c2o1)CCCN4CCC3	Cav3 T inh -7.8
COc1ccccc1N1C(=O)NC(=O)C2(Cc3cc(C)ccc3N(C)C2)C1=O (stereo not drawn)	CYP2C9 inh 68
Cn1c(=O)c2c(ncn2CCCl)n(C)c1=O	none (no result: Pyk2 oligo antag, CYP2C9 inh, CYP2C19 act, CYP2C19 inhib, CYP2C9 activ)
O=c1c2ccccc2nc(-c2cccs2)n1-c1cnccn1	none
O=P(C(c1ccc2c(c1)OCO2)N1CCOCC1)(N1CCOCC1)N1CCOCC1 (stereo not drawn)	none (no result: CYP2C9 inh, CYP2C19 act, CYP2C19 inhib, CYP2C9 activ)
COC(=O)C1=C(c2ccc(S(C)(=O)=O)cc2)C[C@@H]2CC[C@H]1N2C(=O)NCCCOC(C)C	none (no result: Pyk2 oligo antag, CYP2C9 inh, CYP2C19 act, CYP2C19 inhib, CYP2C9 activ)
O=C(Cc1ccccc1)N1CCN(Cc2c[nH]c3ccccc23)CC1	CYP2C19 inhib 61.5
CN(C)c1ccc(P(=S)(N(C)C)N(C)C)cc1	CYP2C19 inhib 95.4
CC1=NCCc2c1[nH]c1ccccc21	none (no result: Pyk2 oligo antag, CYP2C9 inh, CYP2C19 act, CYP2C19 inhib, CYP2C9 activ)
CCOP1(=S)Oc2cc3c(cc2C(C(=O)OC)(C(F)(F)F)O1)OCO3 (stereo not drawn)	CYP2C9 inh 89, CYP2C19 inhib 98
CSc1ccc(C(=O)C(C)(C)N2CCOCC2)cc1	CYP2C19 inhib 92
CCN(CC)C(=O)c1ccc(NC(=O)Cn2nc(C)c3ccccc3c2=O)cc1	CYP2C19 inhib 66
Cc1nn(Cc2ccccc2)c(Cl)c1C(=O)OC(C)C(=O)Nc1ccc(F)cc1Cl (stereo not drawn)	none (no result: CYP2C9 inh, CYP2C19 act, CYP2C19 inhib, Cav3 T inh, CYP2C9 activ)
CCN(CC)c1ccc(N=Cc2c(O)n(CCC3=CCCCC3)c(=O)[nH]c2=O)cc1	Cav3 T inh -5.6
CN1CCc2nc3sc(C#N)c(N)c3c(-c3cccs3)c2C1	CYP2C9 inh 56.0
CCOc1cc(-c2nc3c(C)cccn3c2NCC2CCCO2)ccc1O (stereo not drawn)	none
CC#CP(=O)(OCC)C(O)(c1ccccc1)C(F)(F)F (stereo not drawn)	none
CC1CCC(C(C)C)C(OP(N)(=O)c2ccccc2)C1 (stereo not drawn)	CYP2C9 inh 65.4, CYP2C19 inhib 83.2
Cn1nc(-c2ccc(OCC(=O)N3CCN(Cc4ccccc4)CC3)cc2)c2ccccc2c1=O	CYP2C9 inh 79, CYP2C19 inhib 80
Cn1c(=O)cc(OCCCC(=O)N2CCC3(CC2)OCCO3)c2ccccc21	none
Cc1cc2c(C(F)(F)F)cc(=O)oc2c2c1NCCC2	Cav3 T inh -8.3, CYP2C9 activ 2.4
O=C(CCCOc1ccc(Cl)cc1Cl)N1CCC2(CC1)OCCO2	CYP2C19 inhib 74
CCOC(=O)c1c(C)n(Cc2ccc3c(c2)OCO3)c2ccc(O)cc12	Pyk2 oligo antag -3.28
CCN1C[C@@]2(COC)C3[C@@H](OC)[C@H]4[C@@H]1[C@@]3(C1C[C@H]3[C@H](O)C1[C@]4(O)C[C@H]3OC)[C@@H](OC)C[C@H]2O (stereo partly drawn)	none (no result: Pyk2 oligo antag, CYP2C9 inh, CYP2C19 act, CYP2C19 inhib, CYP2C9 activ)
COc1ccc(CCNCc2ccccc2F)cc1OC	none (no result: CYP2C9 inh, CYP2C19 act, CYP2C19 inhib, CYP2C9 activ)
CN(CCc1ccccc1)Cc1ccccc1[N+](=O)[O-]	CYP2C9 inh 76, CYP2C19 inhib 91 (no result: Cav3 T inh)
COc1ccc(CCN(C)Cc2ccncc2)cc1OC	CYP2C9 inh 67, CYP2C19 inhib 82
CCCCn1c(O)c(C(CC)=NCCN2CCOCC2)c(=O)[nH]c1=O	CYP2C9 inh 64
CCOP(=O)(C#CC(C)(C)C)C(O)(c1ccccc1)C(F)(F)F (stereo not drawn)	Cav3 T inh -5.6
CN(C)C(=O)Oc1ccc(OC(=O)N(C)C)cc1	none
COc1ccc(CCNCc2ccncc2)cc1OC	CYP2C9 inh 52, CYP2C19 inhib 66
CCOc1cc(C(=O)N2CCC3(CC2)OCCO3)cc(OCC)c1OCC	none
Nc1ccc(CCN2CCN(c3cccc(C(F)(F)F)c3)CC2)cc1	none (no result: Pyk2 oligo antag, CYP2C9 inh, CYP2C19 act, CYP2C19 inhib, CYP2C9 activ)
